This is an account of results in the supplement of paper PMC10981050.

Counter-ions that a name gives are not always drawn.

A word on the cell viability: it is a read-out of living cells in per cent, often relative to untreated cells.

The first experiment concerns MARIMO. As to the kind of experiment: cell viability relative to vehicle control; higher = less cytotoxic. Particulars: 10 µM; SRSF2 genotype: SRSF2 P95H/wt. The method, boiled down: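 Each screen used CRISPR-edited mutant and wild-type clones from four leukaemia lines. Compounds were acoustically dispensed at a single 10 µM dose, and CellTiter-Glo luminescence was read after 48 h with the supernatant first removed. Viability was analysed in Genedata Screener and given as percent of the on-plate vehicle control.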
For `CC(=O)[C@@]1(O)CC[C@H]2[C@@H]3C[C@H](C)C4=CC(=O)CC[C@]4(C)[C@H]3CC[C@@]21C` [Medroxyprogesterone], the cell viability came to 74%.
Turning to `CCOC(=O)[C@H](CCc1ccccc1)N[C@@H](C)C(=O)N1[C@H](C(=O)O)C[C@@H]2CCC[C@@H]21` [Ramipril (Altace)], the cell viability was 87.7%.
Consider `CCCCS(=O)(=O)N[C@@H](Cc1ccc(OCCCCC2CCNCC2)cc1)C(=O)O` [Tirofiban Hydrochloride], for which the cell viability worked out at 89.6%.
As to `CC(C)n1nc(-c2cc3cc(O)ccc3[nH]2)c2c(N)ncnc21` [Torkinib (PP242)], the cell viability worked out at 23.1%.
As to `O.O.O.O.O.O.O.[Cl][La]([Cl])[Cl]` [Lanthanum(III) chloride heptahydrate], the cell viability is 109%.
On to `CC(C)c1c2cc(-c3ccnc(NC4CCC(NC5CCOCC5)CC4)n3)ccc2nn1C` (stereo not given), for which the cell viability stood at 13.4%.
With `COc1cc(N2CCC(N3CCN(C)CC3)CC2)ccc1Nc1ncnc(Nc2ccccc2S(=O)(=O)C(C)C)n1`, the cell viability was 56.7%.
As to `C#C[C@]1(O)CC[C@H]2[C@@H]3CCC4=CC(=O)CC[C@@H]4[C@H]3CC[C@@]21CC` [Levonorgestrel (Levonelle)], the cell viability was found to be 95.7%.
As to `NC(=O)c1cccc2cn(-c3ccc([C@@H]4CCCNC4)cc3)nc12` [MK-4827(Niraparib) tosylate], the cell viability was found to be 48.4%.

The experiment is the same for the next values; noted with them: 10 µM; SRSF2 genotype: SRSF2 wt/wt.
In the case of `CCCCCCCCCCCCc1ccc(S(=O)(=O)Nc2nncs2)cc1`, the cell viability stood at 109%.
Still for that read-out and setting: the same measure for `C#C[C@]1(O)CC[C@H]2[C@@H]3CCc4cc(O)ccc4[C@H]3CC[C@@]21C` [Ethinyl Estradiol]: 70%; for `C[C@]12CCC(=O)C=C1[C@@H]1C[C@@H]1[C@H]1[C@@H]3[C@@H]4C[C@@H]4[C@@]4(CCC(=O)O4)[C@@]3(C)CC[C@@H]12` [Drospirenone]: 91.8%.
With `CS(=O)(=O)CCNCc1ccc(-c2ccc3ncnc(Nc4ccc(OCc5cccc(F)c5)c(Cl)c4)c3c2)o1` [Lapatinib], the cell viability amounted to 77.6%.
On the same count and under the same terms, with `C[C@H](CC[C@@]1(O)O[C@H]2C[C@H]3[C@@H]4CC=C5C[C@@H](O[C@@H]6O[C@H](CO)[C@@H](O[C@@H]7O[C@@H](C)[C@H](O)[C@@H](O)[C@H]7O)[C@H](O)[C@H]6O[C@@H]6O[C@@H](C)[C@H](O)[C@@H](O)[C@H]6O)CC[C@]5(C)[C@H]4CC[C@]3(C)[C@H]2[C@@H]1C)CO[C@@H]1O[C@H](CO)[C@@H](O)[C@H](O)[C@H]1O` [Protodioscin] the figure was 0.77%.
Still for that read-out and setting: the same measure for `CC(=NNC(=S)N1CCC1)c1ccccn1`: 11.4%; for `CN(CC(=O)N(Cc1ccc(C2CCCCC2)cc1)c1ccc(C(=O)O)c(O)c1)S(=O)(=O)c1c(F)c(F)c(F)c(F)c1F`: 28.6%.
As for `CNS(=O)(=O)Nc1nccc(Cc2c(C)c3ccc(Oc4ncccn4)cc3oc2=O)c1F`, the cell viability was determined as 36.9%.
Still for that read-out and setting: the same measure for `CC(C)n1c([C@H](C)Nc2ncnc(N)c2C#N)cc2cccc(-c3ccc(=O)n(C)c3)c2c1=O`: 34%.
With `CCCN(CCC)C(=O)C1=Cc2ccc(-c3ccc(C(=O)N4CCCC4)cc3)cc2N=C(N)C1` [Motolimod (VTX-2337)], the cell viability turned out to be 25.7%.
In the case of `O=C(O)[C@H]1O[C@@H](Oc2cc3oc(-c4ccc(O)cc4)cc(=O)c3c(O)c2O)[C@H](O)[C@@H](O)[C@@H]1O` [Scutellarin], the cell viability came to 104%.
Same read-out and setting: with `CS(=O)(=O)c1ccc(-c2nnc(/C=C/c3nnc(-c4ccc(C#N)cc4)o3)n2-c2ccccc2Cl)nc1` the figure was 108%.
Same read-out and setting: with `CC(C)=CCCC(C)=CCCC(C)=CCCC(C)=CCC1=C(C)C(=O)c2ccccc2C1=O` [Vitamin K2] the figure was 92.6%.
On the same count and under the same terms, the same measure for `OCC(CO)N[C@H]1C[C@](O)(CO)[C@@H](O)[C@H](O)[C@H]1O` [Voglibose]: 104%; for `C[C@]12CC[C@@H]3c4ccc(OC(=O)c5ccccc5)cc4CC[C@H]3[C@@H]1CC[C@@H]2O` [Estradiol Benzoate]: 35.6%; for `CC(C)(Sc1ccncc1-c1ccc(C#N)c2ccccc12)C(=O)O` [Verinurad (RDEA3170)]: 104%.
For the molecule `N#Cc1c(Oc2ccc(F)c(NC(=O)Cc3cccc(C(F)(F)F)c3)c2)ccc2nc(NC(=O)C3CC3)sc12`, the cell viability was 36.8%.
On the same count and under the same terms, with `O=C(CSc1nc2c(c(=O)n1-c1ccccc1)SCC2)Nc1ccc(-c2ccccc2)cn1` the figure was 98.2%.
Same read-out and setting: with `C=C(C)C1CC=C(C)CC1` (single isomer, unassigned; (+)) [(+)-Dipentene] the figure was 108%; with `NC(=O)Nc1cc(-c2cccc(F)c2)sc1C(=O)N[C@H]1CCCNC1`, 13.4%.
Same read-out and setting: the same measure for `Cc1[nH]c(=O)c(C#N)cc1-c1ccncc1` [Milrinone (Primacor)]: 93.1%.
